# Assay results reported in the emibetuzumab library of Makowski et al. (2022).
# The other results are listed elsewhere or left out. How many sequences the whole screen found active is unknown.
# B1: VH:VL chains; a variant is named by its letters at X, in order (parent)
# chain 1: QVQLVQSGAEVKKPGASVKVSCKASGYTFTDYXMHWVRQAPGQGLEWMGXVNPNXXXTTYNQKFEGRVTMTTDTSTSTAYMELRSLRSDDTAVYYCARXNXLDXWGQGTTVTVSS
# chain 2: DIQMTQSPSSLSASVGDRVTITCSVSSSVSSIYLHWYQQKPGKAPKLLIYSTSNLASGVPSRFSGSGSGTDFTLTISSLQPEDFATYYCQVYSGYPLTFGGGTKVEIK
# Variants of: B1
# Experiment: yeast display scFab, FACS + sequencing
# Conditions: with MET
# How it was run: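 Heavy-chain CDR mutant scFab yeast surface library, enriched by two magnetic rounds on HGFR-Fc-coated Protein A beads and then by FACS. Cells were labelled with 1 nM HGFR-Fc in PBSB with 1% milk and anti-Myc for 3 h at room temperature, and the top 50% antigen-positive cells were gated. Round-3 sorted and input populations were deep sequenced in two replicates. Antigen binding call: positive if a sequence occurred in both antigen-positive samples, negative if it occurred only in input.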
row,Variant,antigen binding call
1,DKEGGYSV,no binding
2,DAKEGSLD,no binding
3,SAAGADWS,no binding
4,YRTAGSGV,binds
5,YRTADVGV,no binding
6,YRTAGAGV,binds
7,FAGGGDLV,no binding
8,VTGTGSGD,no binding
9,VKGKDSGD,no binding
10,VKERGSVD,binds
11,FTETGSVD,no binding
12,VEEEGSVD,no binding
13,VKAAGSVD,no binding
14,VEGGGSVD,no binding
15,VKARGSVD,binds
16,VKARGSGD,binds
17,FKARGSVD,binds
18,VTGTGYVF,no binding
19,FRGKGASS,binds
20,YRGKGAAS,binds
21,FRGKGAGY,binds
22,FRGKGAAS,binds
23,VTGEDDGD,no binding
24,DAKENAGD,no binding

row,Variant,antigen binding call
1,VAKEGAWV,no binding
2,VEARNAGA,no binding
3,DEGGTDVA,no binding
4,SAEATDLY,no binding
5,FAKAGFVA,no binding
6,YRGKGAVS,binds
7,FRGKGAGS,binds
8,FRGKGAVS,binds
9,YRRRGSLF,binds
10,YRRRGALF,binds
11,YKEGDSGV chain 1 R87K,no binding
12,YKGGDDLA,no binding
13,YAGRGDLA,no binding
14,FKGRGSLA,binds
15,SKGRGALA,binds
16,FKEGGSAA,no binding
17,SKERGDVA,no binding
18,STGRAALA,no binding
19,YKGRGALA,binds
20,YKGRGSLA,binds
21,VEEEGDWD,no binding
22,DKEEDSLA,no binding
23,SKGRSDGA,no binding
24,YKKGGSLA,binds

row,Variant,antigen binding call
1,FKRAGSLA,binds
2,SKGRSSLA,binds
3,YGKGGDLA,no binding
4,VKGRSDSA,no binding
5,VGGTSDWA,no binding
6,SRTGSDVD,no binding
7,SRGRGYGD,no binding
8,SRGRGAVD,binds
9,SRGRGSVD,binds
10,SGGKNSVD,no binding
11,SGEGGAAV,no binding
12,VRGRGVSY,no binding
13,YRGRGALF,binds
14,VRGRGALF,binds
15,YRGRGVLF,binds
16,AARADDWV,no binding
17,FTEEGDGA,no binding
18,DAGEAFSF,no binding
19,AGGGNDGV,no binding
20,FRGRGSAF,binds
21,FRGRSSAF,binds
22,YEERSDAF,no binding
23,SAEGDAAD,no binding
24,ARAASAGA,no binding

row,Variant,antigen binding call
1,DAARGAAA,no binding
2,SRARGAAA,binds
3,SRARGAGA,binds
4,SGEGGAGA,no binding
5,SRGRGFAA,no binding
6,SEEGTDWD,no binding
7,VATGDDVD,no binding
8,FKTKNYAD,no binding
9,DKEGGDVV,no binding
10,FRGESSGA,binds
11,FRGESAGA,binds
12,FTGTGSGA,no binding
13,FRGRDYGA,no binding
14,FRGESAAA,binds
15,YAAGSDVY,no binding
16,DGGKNDGD,no binding
17,DGTGGAGA,no binding
18,DTGGDAGV,no binding
19,DATGGDVV,no binding
20,FTEEGDGV,no binding
21,YRAESSGV,binds
22,YRAGSSGV,binds
23,YAEESSGV,no binding
24,YRAKSSGV,binds

row,Variant,antigen binding call
1,VAGAGDVV,no binding
2,FARKSFGS,no binding
3,YRRRGSSA,binds
4,YRRRGSVA,binds
5,YRKRGSSA,binds
6,YAKRGSWA,no binding
7,DEGGTSLD,no binding
8,VTAGDAGD,no binding
9,YKGKGDAD,no binding
10,YKAKGAGD,binds
11,YKAKGAAD,binds
12,YKARGAAD,binds
13,YKAGDAGD,binds
14,YKAEDVGD,no binding
15,VEAGDAGD,no binding
16,FAEGDDVV,no binding
17,FTTGGSAV chain 1 M48I,no binding
18,ARAGGSVV,binds
19,FRKAAVAV,no binding
20,ARAKTSWV,no binding
21,ARAAGDWV,no binding
22,FRGRGSLV,binds
23,FRKRGSAV,binds
24,AEERDSVV,no binding

row,Variant,antigen binding call
1,ARARGSWV,binds
2,AEAGDAVV,no binding
3,SEARSYLV,no binding
4,SEARSDVD,no binding
5,FRGRGSVV,binds
6,FTKAASWV,no binding
7,FRGRGSAV,binds
8,FRARGSWV,binds
9,FRGRDVAV,no binding
10,FRGRGSWV,binds
11,DAGTGAGD,no binding
12,SETTDDAV,no binding
13,SEARSSLV,no binding
14,FARGGYVA,no binding
15,YRRGSSSA,binds
16,YAEESSSA,no binding
17,DRREDSSA,no binding
18,DRRGDSSA,no binding
19,YRRKGSSA,binds
20,YRRGDSSA,binds
21,FRRGGASA,binds
22,VAAKSAAA chain 1 R38K,no binding
23,ATGGDDWF,no binding
24,VEGGGDWS,no binding

row,Variant,antigen binding call
1,SEARNAGD,no binding
2,VKGRADWA,no binding
3,VTGGSDVY,no binding
4,YRRGGASA,binds
5,FAGGGDGA,no binding
6,FAEGDDSA,no binding
7,DARGGSSA,no binding
8,FRGRDFSA,no binding
9,FATEGASA,binds
10,YRRGGSSA,binds
11,FRGKDASA,binds
12,FEETDASA,no binding
13,STGGDDVY,no binding
14,VAGTGDWD,no binding
15,DTGKDAGD,no binding
16,SETGGDVA,no binding
17,SEARSAVS,no binding
18,SEEASSSA,no binding
19,YRRRDSSA,binds
20,YRRGGSVA,binds
21,DRGRDSSA,no binding
22,YTGTSSSA,no binding
23,VTGGDDVY,no binding
24,YTGGDDVV,no binding

row,Variant,antigen binding call
1,FRGRGSSA,binds
2,YEGGGSSA,no binding
3,FRGGGSSA,binds
4,FKGEGSSA,no binding
5,DTGRADWA,no binding
6,DTREGDVD,no binding
7,YKRGDDSS,no binding
8,YKRGDSSS,binds
9,DGRGDALS,no binding
10,YKRGDASS,binds
11,VGTKGDAA,no binding
12,DEGGGSSA,no binding
13,FRGTGSWA,no binding
14,FRGGGSWA,binds
15,DATGGAVA,no binding
16,FRGGGSAA,binds
17,FRGGGAVA,binds
18,FRTGGAVA,binds
19,FRGRDDWA,no binding
20,STGTSDVF,no binding
21,DAKEGDGV,no binding
22,DRGGSSAA,no binding
23,FRTRDSAA,binds
24,FAEGASSS,no binding

row,Variant,antigen binding call
1,FRTRDSSS,binds
2,FRGGSSAA,binds
3,AARADSLS,no binding
4,FRGRDDVF,no binding
5,FRGRDAVF,binds
6,DRGRDDVF,no binding
7,FRGRAAVD,binds
8,FRGRDYGD,no binding
9,FRGRDSSF,binds
10,FRGRDFAD,no binding
11,FRGRDAVD,binds
12,FRGRDYGF,no binding
13,SAEKDDGS,no binding
14,DARGGAGA,no binding
15,VGEKGDGV,no binding
16,SEKEGDAA,no binding
17,YRGKGFVA,binds
18,SRGRGFVA,no binding
19,YRGRGFVA,binds
20,YRGRGFLV,binds
21,YRGKGFVV,binds
22,FRGRGFVA,no binding
